The record followed here is PubChem BioAssay (EPA / NIEHS).

Results filed as inconclusive are left out. Active and inactive are the calls of the source. Rule for the calls: active = hit-call score of the fitted dose curve at least 0.9, where 1 is the maximum; inconclusive = response in the unintended direction; inactive = score below 0.9.

Read-out in this test: ABC Transporter (ABCB11), ABCB11 (gene 8647)
The test can be described thus: CLD_ABCB11_6hr: CellzDirect (CLD) Gene Expression Assay for ABC Transporter (ABCB11) at 6 hours (AID 2283675).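 Note: hits raise ABCB11 mRNA level so AC50 marks induction.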 The procedure: CLD_6hr is a cell-based, multiplexed-readout assay that uses hepatocyte, a human liver primary cell, with measurements taken at 6 hours after chemical dosing in a 96-well plate.CLD_ABCB11_6hr is one of 16 assay component(s) measured or calculated from the CLD_6hr assay. It is designed to make measurements of mRNA induction, a form of inducible reporter, as detected with chemiluminescence signals by Quantitative Nuclease Protection Assay (qNPA) technology.Data from the assay component CLD_ABCB11_6hr was analyzed at the endpoint, CLD_ABCB11_6hr, in the positive analysis fitting direction relative to DMSO as the negative control and baseline of activity. Using a type of inducible reporter, gain-of-signal activity can be used to understand changes in the reporter gene as they relate to the gene ABCB11. Furthermore, this assay endpoint can be referred to as a primary readout. To generalize the intended target to other relatable targets, this assay endpoint is annotated to the transporter intended target family, where subfamily is ABC transporter.
Human hepatocyte cultures were treated daily for two consecutive days with fresh dosing solutions containing appropriate concentrations of the 320 ToxCast chemicals (chemical identities were blinded to CellzDirect and other ToxCast collaborators), vehicle control (0.2% DMSO), and positive control inducers as summarized in Table 1. Due to the large number of treatment groups and chemicals examined, the ToxCast chemicals were divided into two groups (spanning two independent cultures of hepatocytes from separate donor preparations (Hu778: ToxCast plates 1 and 2; Hu776: ToxCast plates 3 and 4). Each preparation of human hepatocyte cultures was treated with respective vehicle control, medium only control, set of six positive controls/reference chemicals for the five hepatic receptor pathways, and a subset of eight of the ToxCast chemicals (indoxacarb, pyrithiobac-sodium, norflurazon, cyhalofop-butyl, methomyl, thiram, acetochlor, and propiconazole). These replicate data, coupled with internal replicates designed within the blinded ToxCast chemical library, provided additional data to evaluate interindividual differences between hepatocyte preparations and their potential impact on chemical profiles.Cell morphology and integrity were evaluated using phase-contrast microscopy as an indicator of hepatocyte cell health (Tyson & Green, 1987). Cultures for each treatment group (i.e., media, vehicle [0.2% DMSO], positive control inducers [multiple concentrations], and the ToxCast chemicals [multiple concentrations]) were observed and cell morphology was assessed relative to vehicle control cultures at each harvest time point (0, 6, 24, or 48 h). […] Images were evaluated at the conclusion of the study to assess changes in cell integrity and account for the effects of chemical exposure on uncharacteristic changes in concentration-dependent gene expression profiles. The results from these determinations of apparent cytotoxicity were annotated (yes/no) alongside the corresponding qNPA data for reference.At the conclusion of each treatment period, hepatocyte cultures (96-well) were washed with 1 volume of HBSS, lysed by addition of 25 ul ArrayPlate lysis buffer (HTG, Tucson, AZ), and 70 ul/well of Denaturation Oil, denatured by incubation at 95C for 10 min, and frozen at approximately -70C until analysis by nuclease protection assay (qNPA) (Roberts et al., 2007). For qNPA analysis, cell lysates were thawed at 50C for approximately 30 min, qNPA probes were added, and samples were incubated at 95C for 10 min to begin the detection process by denaturing the target RNA, dissociating the duplexes and secondary structure hybridization. At the conclusion of the hybridization period, S1 nuclease reagent was added to each sample to digest all nonprotected nucleotides at 50C for 60-90 min. […]
For `CCC(C)Nc1c([N+](=O)[O-])cc(C(C)(C)C)cc1[N+](=O)[O-]` (stereo unspecified), the compound was called inactive.
The same measure, in the same setting: the result for `CC1(C)C(C=C(Cl)Cl)C1C(=O)OC(C#N)c1ccc(F)c(Oc2ccccc2)c1` (stereo unspecified) reads “inactive”; that for `Clc1ccccc1-c1nnc(-c2ccccc2Cl)nn1`, “inactive”.
Take `CNC(=O)CSP(=S)(OC)OC`: the call was inactive.
Turning to `N#Cc1c(Cl)c(Cl)c(Cl)c(C#N)c1Cl`, the AC50 was 20 µM (active).
Consider `COP(=O)(OC)OC=C(Cl)Cl`, for which the result was inactive.
Turning to `CC1(c2ccc(Oc3ccccc3)cc2)OC(=O)N(Nc2ccccc2)C1=O` (stereo unspecified), the call was inactive.
Consider `CCN(CC)C(=O)SCc1ccc(Cl)cc1`, for which the outcome was inactive.
Turning to `[2H]C1([2H])[n+]2ccccc2-c2cccc[n+]2C1([2H])[2H]`, the outcome was inactive.
In the case of `CNC(=O)Oc1cccc(N=CN(C)C)c1`, the call was inactive.
Regarding `O=S1OCC2C(CO1)C1(Cl)C(Cl)=C(Cl)C2(Cl)C1(Cl)Cl` (stereo unspecified), the call was inactive.
For `O=S(=O)(O)C(F)(F)C(F)(F)C(F)(F)C(F)(F)C(F)(F)C(F)(F)C(F)(F)C(F)(F)F`, the compound was called inactive.
Take `COC(=O)c1ccccc1S(=O)(=O)NC(=O)Nc1nc(C)nc(OC)n1`: the outcome was inactive.
For the compound `CCOCN(C(=O)CCl)c1c(C)cccc1CC`, the call was inactive.
Consider `O=[N+]([O-])/N=C1\NCCN1Cc1ccc(Cl)nc1`, for which the call was inactive.
`CCC(C)(NC(=O)c1cc(Cl)c(C)c(Cl)c1)C(=O)CCl` (stereo unspecified): the call was inactive.
As to `O=C(Nc1ccccc1)Nc1cnns1`, the call was inactive.
`COC(=O)c1ccccc1S(=O)(=O)NC(=O)N(C)c1nc(C)nc(OC)n1`: the compound was called inactive.
As for `CN1CSC(=S)N(C)C1`, the compound was classed as inactive.
Consider `COC(=O)c1ccccc1CS(=O)(=O)NC(=O)Nc1nc(OC)cc(OC)n1`, for which the compound was classed as inactive.
Regarding `O=[N+]([O-])c1c(Cl)c(Cl)c(Cl)c(Cl)c1Cl`, the call was inactive.
`CNC(=O)/C=C(\C)OP(=O)(OC)OC`: the compound was called inactive.
As for `O=C(NC(=O)c1c(F)cccc1F)Nc1ccc(OC(F)(F)C(F)OC(F)(F)F)c(Cl)c1` (stereo unspecified), the outcome was inactive.
As for `CCCN(CCC)c1c([N+](=O)[O-])cc(C(F)(F)F)cc1[N+](=O)[O-]`, the result was inactive.
For the compound `OCCOc1ccccc1`, the call was inactive.
`CCC(C)(C)C(=O)OC1=C(c2ccc(Cl)cc2Cl)C(=O)OC12CCCCC2`: the compound was classed as inactive.
On to `N#CN`, for which the result was inactive.
For `CC[C@H](C)[C@H]1O[C@]2(C=C[C@@H]1C)C[C@@H]1C[C@@H](C/C=C(\C)[C@@H](O[C@H]3C[C@H](OC)[C@@H](O[C@H]4C[C@H](OC)[C@@H](O)[C@H](C)O4)[C@H](C)O3)[C@@H](C)/C=C/C=C3\CO[C@@H]4[C@H](O)C(C)=C[C@@H](C(=O)O1)[C@]34O)O2` (tested in a mixture with another compound), the AC50 was 0.332 µM (active).
On to `O=C1c2ccccc2C(=O)N1SC(Cl)(Cl)Cl`, for which the call was inactive.
Regarding `C[C@H]1[C@H](c2ccc(Cl)cc2)SC(=O)N1C(=O)NC1CCCCC1`, the compound was called inactive.
Turning to `Oc1cc(Cl)ccc1Oc1ccc(Cl)cc1Cl`, the outcome was inactive.
On to `CC(C)(C)C(O)C(Oc1ccc(Cl)cc1)n1cncn1` (stereo unspecified), for which the result was inactive.
As for `CCc1ccc(C(=O)NN(C(=O)c2cc(C)cc(C)c2)C(C)(C)C)cc1`, the AC50 was 20 µM (active).
With `CCS(=O)(=O)c1cccnc1S(=O)(=O)NC(=O)Nc1nc(OC)cc(OC)n1`, the compound was called inactive.
In the case of `CCCN(CCOc1c(Cl)cc(Cl)cc1Cl)C(=O)n1ccnc1`, the compound was called inactive.
Regarding `O=C(O)C(F)(F)C(F)(F)C(F)(F)C(F)(F)C(F)(F)C(F)(F)C(F)(F)F`, the compound was classed as inactive.

The AC50 is the concentration at which the activity in the assay is half-maximal.
